Data from PubChem BioAssay.
Values joined by “and” are separate entries in the source; they are usually repeats but may differ in a detail not shown here. Identical values can stand only once. Inconclusive results are not listed. Active and inactive are the calls of the source.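 Rule for the calls, unless noted: active = normalized viability below 100% at a tested concentration; inactive = the rest.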

Legend:
[1] = viability loss in pontine glioma line – cell-based, SU-DIPG-XXV, MIPE5.0, CellTiter-Glo, qHTS, dose response (AID 1347065; cut-off not given, nearly all actives have AC50 up to about 26 µM;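 note: cells exposed to compound for 48 hours before ATP readout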); settings: CellTiter-Glo ATP luminescence
[2] = growth inhibition of DIPG cells – cell-based, MIPE4.0 library, CellTiter-Glo luminescence, qHTS (AID 1347066; cut-off not given, nearly all actives have AC50 up to about 30 µM;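 note: cells exposed to compound for 48 hours before readout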); settings: SU-DIPG-VI viability, CellTiter-Glo ATP luminescence
[3] = JHH-DIPG-1 glioma cell viability, MIPE5.0 library, CellTiter-Glo luminescence, qHTS (AID 1347067; cut-off not given, nearly all actives have AC50 up to about 26 µM;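 note: cells exposed to compound for 48 hours before readout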); settings: JHH-DIPG-1 glioma viability, CellTiter-Glo ATP luminescence
[4] = growth inhibition of DIPG cells – cell-based, MIPE5.0 library, qHTS (AID 1347068; cut-off not given, nearly all actives have IC50 up to about 30 µM;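 for IC50: cells exposed to compound for 48 hours before viability readout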); settings: SU-DIPG-XXV viability
[5] = compounds altering HSF1 focus formation in cells – imaging, Selleck Cancer Library (AID 1347162; in the data active = plate-normalised HSF1 focus index below about 0.46); settings: human cells, HSF1 nuclear foci imaging, at 10 µM; SSMD: measured here: HSF1 foci SSMD mean; cell count: measured here: cell number; plate-normalised HSF1 focus index: stronger effect = lower value
[6] = blockers of cellular phospholipid synthesis – cell-based, LOPAC library, screen 4, primary screen (AID 1347384; call rule not given here); settings: animal cells, phospholipid biosynthesis inhibition screen; at 10 µM
[7] = drug combination growth inhibition, ovarian cancer – cell-based, oncology-focused library, rucaparib conditional, profiling panel (AID 1508598); settings: patient-derived ovarian cancer cells, CellTiter-Glo viability, 144 h, stronger effect = lower value
[8] = target: Mitogen-activated protein kinase 7 (Homo sapiens) (UniProt Q13164); test: Gal4-ERK5 driven luciferase induction – cell-based, HTS, primary screen (AID 1508626;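 active = luciferase signal above three times the same-plate solvent-only control wells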;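 note: luciferase driven by Gal4-ERK5 fusion binding five Gal4 sites before minimal TATA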); settings: HeLa Gal4-ERK5 transactivation, 18 h, at 5 µM, stronger effect = higher value
[9] = galactose survival enhancers in mitochondrial complex I cybrids – cell-based, galactose medium, ATP luminescence, primary screen (AID 1645843;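 active = z-score of at least 1.8 in each of two replicates, scored against plate mean and spread of sample wells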;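 note: positive z means more ATP and so rescue of galactose-driven cybrid death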); settings: complex I mutant cybrid cells, 72 h, stronger effect = higher value
[10] = target: NAD(+) hydrolase SARM1 (Homo sapiens) (UniProt Q6SZW1); test: blocking NAD cleavage by SARM1 SAM-TIR – cell lysate, NAD-Glo luminescence (AID 1508614;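 active = compound whose remaining NAD level is above about 45 nM, limit read from the data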;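 note: higher remaining NAD means stronger inhibition of SARM1 NADase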); settings: SAM-TIR HEK293T lysate NADase, at 1 µM, stronger effect = higher value
[11] = at 0.000305 µM, OCI-C5x cells, with rucaparib 10 µM, 100% = cells with rucaparib alone
[12] = at 0.000305 µM, OCI-C5x cells, without rucaparib
[13] = at 0.000305 µM, OCI-P5x cells, with rucaparib 20 µM, 100% = cells with rucaparib alone
[14] = at 0.000305 µM, OCI-P5x cells, without rucaparib
[15] = at 0.00122 µM, OCI-C5x cells, with rucaparib 10 µM, 100% = cells with rucaparib alone
[16] = at 0.00122 µM, OCI-C5x cells, without rucaparib
[17] = at 0.00122 µM, OCI-P5x cells, with rucaparib 20 µM, 100% = cells with rucaparib alone
[18] = at 0.00122 µM, OCI-P5x cells, without rucaparib
[19] = at 0.00488 µM, OCI-C5x cells, with rucaparib 10 µM, 100% = cells with rucaparib alone
[20] = at 0.00488 µM, OCI-C5x cells, without rucaparib
[21] = at 0.00488 µM, OCI-P5x cells, with rucaparib 20 µM, 100% = cells with rucaparib alone
[22] = at 0.00488 µM, OCI-P5x cells, without rucaparib
[23] = at 0.0195 µM, OCI-C5x cells, with rucaparib 10 µM, 100% = cells with rucaparib alone
[24] = at 0.0195 µM, OCI-C5x cells, without rucaparib
[25] = at 0.0195 µM, OCI-P5x cells, with rucaparib 20 µM, 100% = cells with rucaparib alone
[26] = at 0.0195 µM, OCI-P5x cells, without rucaparib
[27] = at 0.0781 µM, OCI-C5x cells, with rucaparib 10 µM, 100% = cells with rucaparib alone
[28] = at 0.0781 µM, OCI-C5x cells, without rucaparib
[29] = at 0.0781 µM, OCI-P5x cells, with rucaparib 20 µM, 100% = cells with rucaparib alone
[30] = at 0.0781 µM, OCI-P5x cells, without rucaparib
[31] = at 0.313 µM, OCI-C5x cells, with rucaparib 10 µM, 100% = cells with rucaparib alone
[32] = at 0.313 µM, OCI-C5x cells, without rucaparib
[33] = at 0.313 µM, OCI-P5x cells, with rucaparib 20 µM, 100% = cells with rucaparib alone
[34] = at 0.313 µM, OCI-P5x cells, without rucaparib
[35] = at 1.25 µM, OCI-C5x cells, with rucaparib 10 µM, 100% = cells with rucaparib alone
[36] = at 1.25 µM, OCI-C5x cells, without rucaparib
[37] = at 1.25 µM, OCI-P5x cells, with rucaparib 20 µM, 100% = cells with rucaparib alone
[38] = at 1.25 µM, OCI-P5x cells, without rucaparib
[39] = at 5 µM, OCI-C5x cells, with rucaparib 10 µM, 100% = cells with rucaparib alone
[40] = at 5 µM, OCI-C5x cells, without rucaparib
[41] = at 5 µM, OCI-P5x cells, with rucaparib 20 µM, 100% = cells with rucaparib alone
[42] = at 5 µM, OCI-P5x cells, without rucaparib

Sequence of Mitogen-activated protein kinase 7 (Homo sapiens) (Q13164 whole entry, looked up, the tested form may be a part): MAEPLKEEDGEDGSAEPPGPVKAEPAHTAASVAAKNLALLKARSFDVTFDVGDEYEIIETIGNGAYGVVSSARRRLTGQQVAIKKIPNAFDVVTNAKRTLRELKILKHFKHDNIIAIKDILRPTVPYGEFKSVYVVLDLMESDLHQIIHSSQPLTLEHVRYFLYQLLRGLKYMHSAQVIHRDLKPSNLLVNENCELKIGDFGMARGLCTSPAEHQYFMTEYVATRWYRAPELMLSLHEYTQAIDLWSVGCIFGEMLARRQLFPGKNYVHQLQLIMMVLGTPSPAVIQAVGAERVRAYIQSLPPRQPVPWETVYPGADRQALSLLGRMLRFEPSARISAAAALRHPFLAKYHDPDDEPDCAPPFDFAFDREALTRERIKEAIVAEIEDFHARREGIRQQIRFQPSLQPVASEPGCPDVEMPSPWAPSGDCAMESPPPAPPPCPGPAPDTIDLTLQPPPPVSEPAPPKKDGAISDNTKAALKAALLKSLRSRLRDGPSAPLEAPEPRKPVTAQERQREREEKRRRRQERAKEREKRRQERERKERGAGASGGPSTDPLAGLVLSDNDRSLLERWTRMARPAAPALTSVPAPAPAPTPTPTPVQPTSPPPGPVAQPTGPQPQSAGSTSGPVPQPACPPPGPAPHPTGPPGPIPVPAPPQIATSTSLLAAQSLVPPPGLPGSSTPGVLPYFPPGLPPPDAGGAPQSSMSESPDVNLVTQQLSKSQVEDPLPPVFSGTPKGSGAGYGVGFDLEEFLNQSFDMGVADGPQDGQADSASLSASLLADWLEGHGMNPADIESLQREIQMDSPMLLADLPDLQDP
Sequence of NAD(+) hydrolase SARM1 (Homo sapiens) (Q6SZW1 whole entry, looked up): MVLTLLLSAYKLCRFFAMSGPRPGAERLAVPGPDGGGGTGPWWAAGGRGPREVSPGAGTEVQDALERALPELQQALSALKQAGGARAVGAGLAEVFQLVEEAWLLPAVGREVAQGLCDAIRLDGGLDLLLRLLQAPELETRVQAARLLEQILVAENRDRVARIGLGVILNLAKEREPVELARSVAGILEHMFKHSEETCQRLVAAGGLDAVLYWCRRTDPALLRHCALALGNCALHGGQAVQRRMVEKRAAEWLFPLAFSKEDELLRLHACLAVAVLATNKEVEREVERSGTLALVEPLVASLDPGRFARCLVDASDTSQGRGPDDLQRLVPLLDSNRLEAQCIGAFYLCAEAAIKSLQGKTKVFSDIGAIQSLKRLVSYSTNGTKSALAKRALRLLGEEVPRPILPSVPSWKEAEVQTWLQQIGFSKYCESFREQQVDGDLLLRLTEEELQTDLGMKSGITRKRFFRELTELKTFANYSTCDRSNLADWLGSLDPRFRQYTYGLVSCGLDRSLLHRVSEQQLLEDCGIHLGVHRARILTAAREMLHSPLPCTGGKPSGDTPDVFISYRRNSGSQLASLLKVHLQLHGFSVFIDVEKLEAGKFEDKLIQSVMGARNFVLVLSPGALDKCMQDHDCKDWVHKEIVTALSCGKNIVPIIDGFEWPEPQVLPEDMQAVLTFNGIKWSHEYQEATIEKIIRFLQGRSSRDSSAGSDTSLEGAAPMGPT

Cc1cc2c(C(C)C)c(O)c(O)c(C=O)c2c(O)c1-c1c(C)cc2c(C(C)C)c(O)c(O)c(C=O)c2c1O
active: AC50 [1] 7.42 µM | AC50 [2] 8.33 µM | AC50 [3] 2.95 µM | IC50 [4] 23.5 µM | plate-normalised HSF1 focus index [5] 0.468 | viability [7, 13] 95.4% | viability [7, 17] 95.6% | viability [7, 21] 96.5% | viability [7, 37] 95.9% | viability [7, 41] 89.5%
-10.3: SSMD [5]
inactive: outcome [6] | viability [7, 11] 113% | viability [7, 12] 130% | viability [7, 14] 103% | viability [7, 15] 115% | viability [7, 16] 120% | viability [7, 18] 104% | viability [7, 19] 119% | viability [7, 20] 131% | viability [7, 22] 108% | viability [7, 23] 113% | viability [7, 24] 134% | viability [7, 25] 101% | viability [7, 26] 112% | viability [7, 27] 110% | viability [7, 28] 123% | viability [7, 29] 108% | viability [7, 30] 116% | viability [7, 31] 128% | viability [7, 32] 144% | viability [7, 33] 107% | viability [7, 34] 113% | viability [7, 35] 110% | viability [7, 36] 148% | viability [7, 38] 110% | viability [7, 39] 130% | viability [7, 40] 156% | viability [7, 42] 106% | luciferase signal [8] 28 AU | z-score [9] -1.29 and -0.705
5460: cell count [5]

COc1ccccc1OCC(O)CN1CCN(CC(=O)Nc2c(C)cccc2C)CC1 (stereo not given)
7450: cell count [5]
2.29: SSMD [5]
active: viability [7, 17] 96% | viability [7, 21] 93.5% | viability [7, 25] 94.5% | viability [7, 33] 94.5% | viability [7, 38] 92.6% | viability [7, 39] 67.5% | viability [7, 40] 39.4% | viability [7, 41] 49.6% | viability [7, 42] 23.6%
inactive: outcome [1] | outcome [2] | outcome [3] | outcome [4] | plate-normalised HSF1 focus index [5] 1.14 | outcome [6] | viability [7, 11] 108% | viability [7, 12] 113% | viability [7, 13] 102% | viability [7, 14] 108% | viability [7, 15] 114% | viability [7, 16] 124% | viability [7, 18] 106% | viability [7, 19] 115% | viability [7, 20] 113% | viability [7, 22] 109% | viability [7, 23] 106% | viability [7, 24] 107% | viability [7, 26] 108% | viability [7, 27] 108% | viability [7, 28] 114% | viability [7, 29] 101% | viability [7, 30] 106% | viability [7, 31] 110% | viability [7, 32] 118% | viability [7, 34] 107% | viability [7, 35] 102% | viability [7, 36] 121% | viability [7, 37] 104% | remaining NAD [10] 10 nM | luciferase signal [8] 56 AU | z-score [9] -0.345 and -0.115 and 0.005
